Test results taken from PubChem BioAssay AID1159580 (chemical genetic matrix, 2015).
“And” between values parts separate entries of the source, which are not always exact repeats. Equal entries are not always repeated. The whole screen tested about 5,500 compounds, of which about 2,000 (36%) were called active. About 18% were inconclusive and are not listed. No stated cut-off is given here; in the data, active means normalized growth mostly below about 0.91 (no sharp cut-off); inconclusive means no clear call, values can overlap the other calls; inactive means mostly above about 0.92. The list shows a part of the results.

Assay: chemical genetic growth profiling, strain panel (AID 1159580);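 further: tested at 20 µM; growth read once vehicle control cultures reached saturation at 30 °C; 1 = growth at the plate median or of vehicle wells; lower values mean less growth of the strain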
Conditions: S. cerevisiae deletion strains, growth OD

Measured: normalized growth

N[C@@H](C(=O)O)[C@@H](O)[C@H](O)[C@H](O)CO
inactive: locus YAL013W, strain DEP1, active compounds read low 1.01 | locus YAL021C, strain ccr4, active compounds read low 1.01 | locus YAL026C, strain drs2, active compounds read low 1.04 | locus YAL030W, strain snc1, active compounds read low 1.03 | locus YBL061C, strain skt5, active compounds read low 1.03 | locus YBR009C, strain hhf1, active compounds read low 1.03 | locus YBR021W, strain FUR4, active compounds read low 1.01 | locus YBR023C, strain chs3, active compounds read low 1.04 | locus YBR171W, strain sec66, active compounds read low 1.04 | locus YBR229C, strain ROT2, active compounds read low 1 | locus YBR231C, strain swc5, active compounds read low 1.03 | locus YBR279W, strain paf1, active compounds read low 1.01 | locus YCL011C, strain gbp2, active compounds read low 1.04 | locus YCL016C, strain dcc1, active compounds read low 1.02 | locus YCL029C, strain bik1, active compounds read low 1.02 | locus YCL061C, strain MRC1, active compounds read low 1.02 | locus YCL069W, strain vba3, active compounds read low 1.03 | locus YCR088W, strain abp1, active compounds read low 1.02 | locus YDL005C, strain med2, active compounds read low 1.03 | locus YDL035C, strain GPR1, active compounds read low 1.03 | locus YDL040C, strain nat1, active compounds read low 1.01 | locus YDL074C, strain BRE1, active compounds read low 1.06 | locus YDL101C, strain DUN1, active compounds read low 1.01 | locus YDL185W, strain tfp1, active compounds read low 1.02 | locus YDL192W, strain arf1, active compounds read low 1.03 | locus YDR001C, strain nth1, active compounds read low 1.02 | locus YDR069C, strain doa4, active compounds read low 1.02 | locus YDR101C, strain arx1, active compounds read low 1.02 | locus YDR137W, strain rgp1, active compounds read low 1.04 | locus YDR150W, strain NUM1, active compounds read low 1.02 | locus YDR159W, strain sac3, active compounds read low 1.07 | locus YDR162C, strain NBP2, active compounds read low 1.01 | locus YDR195W, strain ref2 1.02 | locus YDR297W, strain sur2, active compounds read low 1.03 | locus YDR318W, strain mcm21, active compounds read low 1 | locus YDR334W, strain swr1, active compounds read low 1.03 | locus YDR335W, strain msn5, active compounds read low 1.03 | locus YDR388W, active compounds read low 1.01 | locus YDR392W, strain spt3, active compounds read low 1.02 | locus YDR502C, strain sam2, active compounds read low 1.01 | locus YEL003W, strain gim4, active compounds read low 1.03 | locus YEL037C, strain rad23, active compounds read low 1.02 | locus YEL061C, strain CIN8 (second series), active compounds read low 1.03 | locus YEL061C, strain CIN8, active compounds read low 1.02 | locus YER015W, strain faa2, active compounds read low 1.03 | locus YER016W, strain bim1, active compounds read low 1.02 | locus YER110C, active compounds read low 1.02 | locus YER111C, strain swi4, active compounds read low 1.03 | locus YER155C, strain BEM2 (second series), active compounds read low 1 | locus YER155C, strain BEM2, active compounds read low 1.01 | locus YER167W, strain BCK2, active compounds read low 1 | locus YFR010W, strain ubp6, active compounds read low 1.04 | locus YGL078C, strain dbp3, active compounds read low 1.01 | locus YGL086W, strain mad1, active compounds read low 1.01 | locus YGL167C, strain pmr1, active compounds read low 1.04 | locus YGL173C, strain kem1, active compounds read low 1.04 | locus YGL227W, strain vid30, active compounds read low 1.02 | locus YGL240W, strain doc1, active compounds read low 1.02 | locus YGL248W, strain PDE1, active compounds read low 1 | locus YGL253W, strain hxk2, active compounds read low 1.04 | locus YGR135W, strain pre9, active compounds read low 1.01 | locus YGR252W, strain gcn5, active compounds read low 0.967 | locus YHR013C, strain ard1, active compounds read low 1.05 | locus YHR027C, strain rpn1, active compounds read low 1.04 | locus YHR030C, strain SLT2, active compounds read low 1.01 and 1.05 | locus YHR079C, strain IRE1 (second series), active compounds read low 1.02 | locus YHR079C, strain IRE1, active compounds read low 1.03 | locus YHR094C, strain hxt1, active compounds read low 1.02 | locus YHR129C, strain ARP1, active compounds read low 1 | locus YHR142W, strain chs7, active compounds read low 1.07 | locus YHR200W, strain rpn10, active compounds read low 1.02 | locus YIL066C, strain RNR3, active compounds read low 1.01 | locus YIL073C, strain SPO22, active compounds read low 1.05 | locus YIL125W, strain kgd1, active compounds read low 1.02 | locus YIR030C, strain dcg1, active compounds read low 1.02 | locus YJL092W, strain hpr5, active compounds read low 1.03 | locus YJL095W, strain BCK1 (second series), active compounds read low 1.02 | locus YJL095W, strain BCK1, active compounds read low 1.01 and 1.04 | locus YJL115W, strain asf1, active compounds read low 1.04 | locus YJL129C, strain trk1, active compounds read low 1.06 | locus YJL134W, strain LCB3, active compounds read low 1.01 | locus YJL154C, strain vps35, active compounds read low 1.02 | locus YJL164C, strain tpk1, active compounds read low 1.03 | locus YJL166W, strain qcr8, active compounds read low 1.03 | locus YJL168C, strain set2, active compounds read low 1.02 | locus YJL187C, strain SWE1 (second series), active compounds read low 1.01 | locus YJL187C, strain SWE1, active compounds read low 1.05 | locus YJR043C, strain POL32, active compounds read low 1.02
